# Results filed as inconclusive are left out. Active and inactive are the calls of the source. The call rests on the fitted dose curve; in most records, active means well fitted curve in the direction sought with a large enough effect; inconclusive means small, poorly fitted or top-dose-only effect, or another doubt; inactive means no such curve, though single readings can be large; an effect the other way counts as inactive or inconclusive. *1 amine or outer side, *2 acyl side, *3 side chain or, on linkers, in order; H or OH if unused. Where a SMILES comes first, the peptide text is derived from it. Bridges are numbered along the chain shown (N, C = ends). [ ]: non-standard residue; d: D form. The star is where a group is joined. ξ: configuration not given here. ξhTyr(3S-OH,4S-OH,3'-OSO3H) = NC(C(=O)O)[C@H](O)[C@@H](O)c1ccc(O)c(OS(=O)(=O)O)c1; Orn(4R-OH,5R-OH) = O=C([C@H](C[C@@H](O)[C@@H](O)N[*:3])N[*:1])[*:2]; X2 = CCCCCOc1ccc(-c2cc(-c3ccc(C(=O)*)cc3)no2)cc1; X3 = C[C@H]1CN([*:1])C(C(=O)[*:2])[C@H]1O; ξGln(3R-OH) = NC(=O)C[C@@H](O)C(N)C(=O)O; ξPro(4R-OH) = O=C(O)C1C[C@@H](O)CN1; ξThr(3R) = C[C@@H](O)C(N)C(=O)O
# Experiment: HepG2 cells viability qHTS for Zika virus inhibitors (AID 1347168)
# Settings: Zika counter-screen; series mostly up to 45.9 µM; activity change, negative = cytotoxicity: at the top concentration
# Outline: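 Counter-screen for cytotoxicity of hits from NS2B-NS3 protease qHTS. Overnight-attached cells (2.5 x 10^5 cells/mL, DMEM/4% FBS) were dosed in titration, incubated 24 to 48 hours, then assayed by CellTiter Glo.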
# On the % scale 0 is the no-effect control and ±100 the full control effect.
row,SMILES,"activity change, negative = cytotoxicity"
1,CC1(C)CC=C(c2cnc3ccccc3c2)c2cc(C(=O)Nc3ccc(C(=O)O)cc3)ccc21,19.1% (inactive)
2,COc1cccc(OC)c1-c1cc(C(=O)N[C@@H](CC(C)C)C(=O)O)nn1-c1ccnc2cc(Cl)ccc12,4.7% (inactive)
3,C=CC1(C)C=C2CC[C@H]3[C@@](C)(C(=O)O)CCC[C@]3(C)C2CC1 (some centres undefined),5.24% [at 26.9 µM] (inactive)
4,C=C1CCC2C(C)(C)CCC[C@]2(C)[C@H]1CC/C(C)=C/C(=O)O (some centres undefined),-2.13% (inactive)
5,C/C(=C\CCC(C)CCO)C(=O)OC[C@H]1O[C@@H](O[C@@H]2OC=C(C(=O)O)[C@H]3CC[C@](C)(O)[C@@H]23)C(O)[C@@H](O)C1O (some centres undefined),4.91% [at 26.9 µM] (inactive)
6,COc1cc(/C=C/c2ccccc2)c(C(=O)O)c(O)c1CC=C(C)C,2.67% [at 26.9 µM] (inactive)
7,COc1cc(Nc2ccc([N+](=O)[O-])cc2C(=O)O)cc2ccccc12,-8.99% (inactive)
8,C=C1C2CCC3C(CCC4[C@@]3(C)CCC[C@@]4(C)C(=O)O)(C2)[C@@H]1OC(=O)/C(C)=C\C (some centres undefined),2.51% [at 26.9 µM] (inactive)
9,C/C=C/C=C/C=C/C(=O)O[C@@H]1[C@@H](OC)C2=C(C(=O)N(C(CCC(=O)O)C(=O)O)C2)[C@@]2(C)CCCC(C)(C)[C@H]12 (some centres undefined),6.07% [at 26.9 µM] (inactive)
10,CCOc1ccc(-c2cc(NC(=O)c3c(F)cccc3F)c(C(=O)O)s2)cc1,0.556% (inactive)
11,Cc1ccccc1NC(=O)Nc1ccc(CN2C(=O)N([C@@H](CC(C)C)C(=O)N[C@@H](CC(=O)O)c3ccccc3)C(=O)C2(C)C)cc1,-2.3% (inactive)
12,O=C(Nc1ccccc1)Nc1ccc(-c2ccc(C(=O)C3CCCC3C(=O)O)cc2)cc1 (centres undefined),-0.184% (inactive)
13,COc1cc(Nc2nc3ccccc3nc2NS(=O)(=O)c2cccc(NC(=O)c3ccc(C)c(OC)c3)c2)cc(OC)c1,12.9% (inactive)
14,Cc1ccc2[nH]c(=O)c(C3=NN(C(=O)CCC(=O)O)C(c4ccc(Br)cc4)C3)c(-c3ccccc3)c2c1 (centres undefined),1.25% (inactive)
15,CCc1nnc(NS(=O)(=O)c2ccc(NC(=S)NC(=O)/C=C/c3ccc(F)cc3)cc2)s1,4.53% (inactive)
16,CC(C)CC(c1c(O)c(C=O)c(O)c(C=O)c1O)C1CCC(C)(O)C2CC(C(C)(C)O)CCC12C (centres undefined),-5.35% [at 26.9 µM] (inactive)
17,Cc1cc(C)c2nc(-c3ccccn3)cc(C(=O)Nc3ccc(S(=O)(=O)Nc4onc(C)c4C)cc3)c2c1,4.25% (inactive)
18,COc1cc(C)c(C(=O)OC2C(C)OC(OC3CCC(C)C4C3C=C(C)C3/C(C)=C\CC/C(C)=C/C5(C)C=C(C(=O)O)C(C)CC56OC(=O)/C(=C(\O)C34C)C6=O)C(O)C2O)c(OC)c1 (centres undefined),-5.43% [at 15.3 µM] (inactive)
19,COc1cnc(-c2ccc(Cn3c(CC(C)(C)C(=O)O)c(SC(C)(C)C)c4cc(OC[C@@H]5Cc6ccccc6N5C(C)=O)ccc43)cc2)nc1,1.41% [at 26.9 µM] (inactive)
20,"CCCCCOc1ccc(-c2cc(-c3ccc(C(=O)N[C@H]4C[C@@H](O)[C@@H](O)NC(=O)C5[C@@H](O)[C@@H](C)CN5C(=O)C([C@H](O)CC(N)=O)NC(=O)C([C@H](O)[C@@H](O)c5ccc(O)c(OS(=O)(=O)O)c5)NC(=O)C5C[C@@H](O)CN5C(=O)C([C@@H](C)O)NC4=O)cc3)no2)cc1 (stereo partly drawn) (X2-[Orn(4R-OH,5R-OH)][ξThr(3R)][ξPro(4R-OH)][ξhTyr(3S-OH,4S-OH,3'-OSO3H)][ξGln(3R-OH)][X3]; lactam 1-C)",-4.64% [at 26.9 µM] (inactive)
21,COc1cc2c(c(O)c1OC/C=C(\C)CC/C=C(/C)CCC=C(C)C)CN(C(CCC(=O)O)C(=O)O)C2=O (centres undefined),2.72% [at 26.9 µM] (inactive)
22,CC(=O)OC12CC(C)C(OC(=O)c3ccccc3)C1/C=C(/C)C(OC(=O)c1ccccc1)CC(=O)C(C)(C)/C=C/C(C)C2=O (centres undefined),3.56% [at 15.3 µM] (inactive)
23,C=C1C2CCC3CC2(CC(O)C2(O)C1CC(OC1OC(CO)C(O)C(O)C1O)C2(C)C)CC3(C)O (centres undefined),8.64% [at 26.9 µM] (inactive)

# Experiment: Tertiary RLuc qRT-PCR qHTS assay for Zika virus inhibitors (AID 1347169); further: nearly all actives have a fitted effect of over 55% in size; further: potency means the concentration at half of the fitted maximal effect; on activity change, negative = inhibition: top concentration of the series differs between compounds
# Settings: infected Vero cells, reporter luminescence, 48-72 h; series mostly up to 45.9 µM; activity change, negative = inhibition: at the top concentration
# Outline: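 Vero cells (1,000/well) infected with recombinant ZIKV-RLuc (Cambodian) at MOI 1-2 after compound addition, 48-72 hrs at 37 degrees C. Live-cell Renilla luciferase substrate added; luminescence read after 1-1.5 hrs.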
SMILES,"activity change, negative = inhibition",Potency
CC1(C)CC=C(c2cnc3ccccc3c2)c2cc(C(=O)Nc3ccc(C(=O)O)cc3)ccc21,-1.7% (inactive),–
COc1cccc(OC)c1-c1cc(C(=O)N[C@@H](CC(C)C)C(=O)O)nn1-c1ccnc2cc(Cl)ccc12,-54.8% (inactive),–
C=C1CCC2C(C)(C)CCC[C@]2(C)[C@H]1CC/C(C)=C/C(=O)O (some centres undefined),-33.7% (inactive),–
C=C1C2CCC3C(CCC4[C@@]3(C)CCC[C@@]4(C)C(=O)O)(C2)[C@@H]1OC(=O)/C(C)=C\C (some centres undefined),-20% [at 26.6 µM] (inactive),–
C/C=C/C=C/C=C/C(=O)O[C@@H]1[C@@H](OC)C2=C(C(=O)N(C(CCC(=O)O)C(=O)O)C2)[C@@]2(C)CCCC(C)(C)[C@H]12 (some centres undefined),5.67% [at 26.6 µM] (inactive),–
Cc1ccccc1NC(=O)Nc1ccc(CN2C(=O)N([C@@H](CC(C)C)C(=O)N[C@@H](CC(=O)O)c3ccccc3)C(=O)C2(C)C)cc1,-14.7% (inactive),–
O=C(Nc1ccccc1)Nc1ccc(-c2ccc(C(=O)C3CCCC3C(=O)O)cc2)cc1 (centres undefined),-25.7% (inactive),–
CCc1nnc(NS(=O)(=O)c2ccc(NC(=S)NC(=O)/C=C/c3ccc(F)cc3)cc2)s1,–,23.4 µM (active)
CC(C)CC(c1c(O)c(C=O)c(O)c(C=O)c1O)C1CCC(C)(O)C2CC(C(C)(C)O)CCC12C (centres undefined),-17.1% [at 26.6 µM] (inactive),–
CC(=O)OC12CC(C)C(OC(=O)c3ccccc3)C1/C=C(/C)C(OC(=O)c1ccccc1)CC(=O)C(C)(C)/C=C/C(C)C2=O (centres undefined),–,2.76 µM (active)
C=C1C2CCC3CC2(CC(O)C2(O)C1CC(OC1OC(CO)C(O)C(O)C1O)C2(C)C)CC3(C)O (centres undefined),-29.2% [at 26.6 µM] (inactive),–

# Source: PubChem BioAssay (NCATS)
